Measurements reported in PubChem BioAssay AID431 (Sanford-Burnham Center for Chemical Genomics, 2006).
Hit rate of the full screen: of about 63,000 compounds, about 1,100 (1.7%) were called active. Many of the other results were omitted from the sample, so actives are more common in it than they were. Potency and affinity values are given separately. Values without a mark were called inactive.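 The calls were made as follows: active = compounds whose percent cytotoxicity in the single-dose primary screen, scaled between solvent and toxic-drug controls, exceeds 50; inactive = the rest.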

Experiment: viability loss of HPDE-C7K cells – cell-based, fluorescence, HTS, primary screen (AID 431);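 also: 0% = DMSO solvent wells and 100% = doxorubicin-treated wells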
Conditions: HPDE-C7K KRASV12 cells, Alamar Blue viability, 48 h; at 10 µM; hits give high values

| Compound | cytotoxicity |
| --- | --- |
| CCOC(=O)C1CCN(c2ncnc3c2cnn3-c2ccccc2)CC1 | 2.3% |
| CSc1nnc([C@H](C)NC(=O)OC(C)(C)C)o1 | -22.1% |
| O=C(CSc1nc2ccccc2o1)Nc1ccccc1 | -14.6% |
| CCOc1ccccc1CN1CCN(S(C)(=O)=O)CC1 | -4.6% |
| CCCNS(=O)(=O)c1ccc(CCC(=O)N2CCOCC2)cc1 | 3.7% |
| Cc1c(C(=O)OCc2ccccc2)[nH]c2c1C(=O)CC(c1ccco1)C2 (stereo not drawn) | 68.1% (active) |
| C/C=C/Cn1c(SCc2ccccc2)nc2c1c(=O)[nH]c(=O)n2C | 1.2% |
| CCOC(=O)c1cc(C)n(CCc2ccccc2)c1C | 0.4% |
| O=C(/C=C/c1ccccc1)c1ccccc1 | 56.5% (active) |
| O=C1c2ccccc2-c2nccnc21 | -3.8% |
| CCCC(=O)Nc1nnc(-c2ccc(Cl)s2)o1 | -1.5% |
| CC1CCc2nc(NC(=O)CN3CCN(c4ccccc4)CC3)sc2C1 (stereo not drawn) | -5.6% |
| COc1ccc(C2N(c3ccc(F)cc3)C(=O)C3CCCN32)cc1 (stereo not drawn) | -2.8% |
| CCCc1ccc(Oc2cn[nH]c2-c2ccc(O)c(C)c2O)cc1 | 119% (active) |
| Cc1ccc(-c2csc3nc(C)n(-n4cccc4)c(=O)c23)o1 | 0.5% |
| Cc1ccc(C)c(OCC(=O)Nc2cc(C)on2)c1 | 4.9% |
| CCn1c2ccccc2c2cc(NC(=O)CSc3nnc(-c4ccccc4OC)n3N)ccc21 | 66% (active) |
| N#C/C(=C\c1ccc(O)c(O)c1)S(=O)(=O)c1ccccc1 | 5.4% |
| CCCc1cc(C(=O)Cc2ccc(F)cc2)c(O)cc1O | 80.9% (active) |
| COc1cccc(OC)c1C(=O)Nn1c(C2CCC2)nc2ccccc2c1=O | -10.3% |
| O=C(CCCn1c(=S)[nH]c2cc3c(cc2c1=O)OCO3)N1CCN(c2ccccc2)CC1 | -7.8% |

| Compound | cytotoxicity |
| --- | --- |
| COc1cccc(C(=O)/C=C/Nc2cc(C)ccc2O)c1 | 69.1% (active) |
| CC(C)Cn1c(N)c(C(=O)NCCN2CCOCC2)c2nc3ccccc3nc21 | -5.3% |
| CCn1c(NC2CCCCC2)nc2ccccc21 | 15.1% |
| Cn1nnnc1SCc1nc2ccccc2[nH]1 | 3.7% |
| COCCCNC(=O)CS(=O)(=O)Cc1nc(-c2cccc(OC)c2)oc1C | -6.5% |
| CCn1c(CNc2nc(-c3ccccc3)cs2)nnc1SCC(=O)NCc1ccco1 | -32.7% |
| COc1cc(NC(=O)Nc2cccc(Cl)c2)c(OC)cc1NC(=O)CN1CCCCC1 | 89.7% (active) |
| CN1C(=O)NC(NC(=O)c2cccs2)(C(F)(F)F)C1=O (stereo not drawn) | -12.1% |
| COc1ccc(N2C(=O)CC(Sc3nccc(C)n3)C2=O)cc1 (stereo not drawn) | 9.4% |
| O=C(O)c1cc(S(=O)(=O)N2CCCCCC2)ccc1Cl | -3.9% |
| N#CCCN(CCC#N)C(=O)c1ccc2c(c1)OCO2 | -3.2% |
| CCOC(=O)C1CCCN(Cc2cc(OC)c(O)c(OC)c2)C1 (stereo not drawn) | -5.4% |
| COc1cccc2sc(Nc3nc(-c4ccccn4)cs3)nc12 | 58.6% (active) |
| COc1ccc(-n2ncc3c(N4CCN(c5cc(C)ccc5C)CC4)ncnc32)cc1 | 15.6% |
| CCCCC(=O)c1c(O)c2ccccc2oc1=O | 17.2% |
| Cn1c(COc2ccccc2)nnc1SCCN1CCOCC1 | -8.5% |
| CCOc1ccc2[nH]c(=O)c(CN(Cc3ccco3)C(=O)c3ccc(Br)cc3)cc2c1 | 21.8% |
| CCOC(=O)c1[nH]c(C)c(C(=O)NCCN2CCOCC2)c1C | 8.4% |
| COc1ccc(C2CC(=O)N3C(=C2C#N)SCC3(O)c2ccccc2)cc1 (stereo not drawn) | 12.5% |
| O=c1c2ccccc2nc(SCc2ccccc2)n1Cc1ccco1 | -7% |
| CCOC(=O)C1=C(CSc2nc3c(cc2C#N)CCC3)OC(N)=C(C#N)C1c1ccccc1 (stereo not drawn) | 108% (active) |

| Compound | cytotoxicity |
| --- | --- |
| CCOC(=O)C1C(=O)CC(C)(O)C(C(=O)OCC)C1c1ccco1 (stereo not drawn) | 1.3% |
| CCc1cc(C(=O)Cc2nc3ccccc3[nH]2)c(O)cc1O | 20% |
| COc1ccc(CN2C(=O)NC3(CCCCCC3)C2=O)cc1F | -2.8% |
| Nc1nc2nonc2nc1N1CCCCC1 | -2.7% |
| Cc1cccc(S(=O)(=O)Nc2cccc(-c3cn4ccsc4n3)c2)c1 | 31.3% |
| Cc1ccc(O)c(CC(C)C)n1 | 5.8% |
| CCCCOC(=O)c1ccc(NC(C)=O)cc1 | -20.2% |
| O=C(Cc1cccs1)Nc1nc2ccccc2s1 | 2.2% |
| O=C(Nc1c(C(=O)N2CCCCC2)cnn1-c1ccccc1)c1ccco1 | -3.5% |
| CC1CC(C)CN(C(=O)Cn2c(=O)n(CCCCC(=O)NC3CCCC3)c(=O)c3ccccc32)C1 (stereo not drawn) | -3.9% |
| COc1cccc(C2CC(=O)Nc3cc4c(cc32)OCCO4)c1OC(C)C (stereo not drawn) | 34.4% |
| COc1ccc(Nc2nc(-c3sc(N)nc3C)cs2)cc1 | 58% (active) |
| Cn1nc(-c2ccc(Cl)cc2)c2cc(C(=O)N3CCOCC3)sc21 | 8.6% |
| Cc1ccccc1S(=O)(=O)Cc1ccc(C(=O)NCCN2CCN(Cc3ccccc3)CC2)o1 | 3.7% |
| O=C(COc1ccccc1Br)NCc1ccco1 | -11.3% |
| Cc1nnc(SCCn2c(N3CCN(C)CC3)nc3c2c(=O)n(C)c(=O)n3C)s1 | 3.6% |
| Cc1ccc(C(=O)N2CCN(c3cccc(Cl)c3)CC2)cc1C | 27.4% |
| COc1cc(NC(=O)c2ccco2)c(OC)cc1NC(=O)c1cc(OC)c(OC)c(OC)c1 | 50.8% (active) |
| Cn1c(CN2CCOCC2)nnc1SCC(=O)Nc1nccs1 | 1.8% |
| CCOC(=O)CSc1nnc(CNC(=O)c2ccco2)n1C | -0.1% |
| O=C(c1cccs1)N1CCOCC1 | -26.6% |
